In PubChem BioAssay (NCI):
About 83,000 compounds went through this panel and 20% of them were active in at least one assay; those are over-represented in the sample as a whole.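 Plates (96-well) were seeded with cells, treated with compound at one concentration, and incubated for 48 hours before percent growth was determined.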 A number with no mark means an inactive call. The source made the active and inactive calls. Rule for the calls: active = growth percent below 10; inactive = the rest.

What was measured:
Test in all cases: NCI-60 one-dose screen, 48 h (100 = growth as untreated, 0 = no growth, -100 = all killed)
Settings in all cases: 10 µM unless noted
[1] = tested on: DU-145 prostate
[2] = tested on: K-562 leukemia
[3] = tested on: MALME-3M melanoma
[4] = tested on: MDA-MB-231 breast
[5] = tested on: RXF 393 renal
[6] = tested on: SF-268 CNS
[7] = tested on: SF-295 CNS
[8] = tested on: SF-539 CNS
[9] = tested on: UACC-257 melanoma

Cc1cc2nc(C(Cl)Cl)nc(-c3cccs3)n2n1
growth [1]: -26.5% (active) | growth [2]: 35.3% | growth [3]: 39.7% | growth [4]: 11.2% | growth [5]: -52.9% (active) | growth [6]: 28.9% | growth [7]: -9.21% (active) | growth [8]: 17.5% | growth [9]: 33.1%

C=C1CC[C@@H]2[C@](C)(CO)[C@H](O)CC[C@@]2(C)[C@@H]1C/C(O)=C1\CCOC1=O
growth [1]: 102% | growth [2]: 73.1% | growth [3]: 105% | growth [4]: 110% | growth [5]: 123% | growth [6]: 98.8% | growth [7]: 103% | growth [8]: 108% | growth [9]: 93.1%

CNC(=O)c1c(NC(=O)c2cccc(C(F)(F)F)c2F)sc2c1CCC(=O)C2
growth [1]: 30.6% | growth [2]: 13.2% | growth [3]: 6.12% (active) | growth [4]: -28.8% (active) | growth [5]: -11.4% (active) | growth [6]: 16.7% | growth [7]: -6.97% (active) | growth [8]: -56% (active) | growth [9]: -1.77% (active)

C#CCNC1CCC(c2csc(C#C)n2)=C1C (configuration not stated)
growth [1]: 67.6% | growth [2]: 63% | growth [3]: -78.3% (active) | growth [4]: 8.61% (active) | growth [5]: 117% | growth [6]: 78.1% | growth [7]: -28.2% (active) | growth [8]: -92.4% (active) | growth [9]: 80.1%

C=C1CC[C@@H]2[C@]3(C)COC(c4ccccc4)O[C@@H]3CC[C@@]2(C)[C@@H]1C/C=C1/C(=O)OC[C@H]1O (some centres not stated)
growth [1]: 92.1% | growth [2]: 43.7% | growth [3]: 110% | growth [4]: 99.3% | growth [5]: 127% | growth [6]: 97.5% | growth [7]: 102% | growth [8]: 92.1% | growth [9]: 85%

O=S(=O)(NCCCNc1nccc(-c2[nH]c(-c3ccccc3)nc2-c2ccc(Cl)c(O)c2)n1)c1cccc(F)c1
growth [1]: 66.1% | growth [2]: 35.3% | growth [3]: 2.24% (active) | growth [4]: 60.2% | growth [5]: 34.1% | growth [6]: 74.3% | growth [7]: 47.4% | growth [8]: 94.1% | growth [9]: 25.6%

COc1ccc(-n2c(/C=C3\C(=O)Nc4ccccc43)ccc2CO)cc1
growth [1]: 106% | growth [2]: 90.9% | growth [3]: 72.2% | growth [4]: 95% | growth [5]: 99.7% | growth [6]: 99.2% | growth [7]: 105% | growth [8]: 97.5% | growth [9]: 105%

NS(=O)(=O)c1ccc(Nc2nc(N/N=C/c3c[nH]c4ccccc34)nc(Nc3ccccc3)n2)cc1
growth [1]: 43.4% | growth [2]: 23% | growth [3]: 46.1% | growth [4]: 48.8% | growth [5]: -25.2% (active) | growth [6]: 59.2% | growth [7]: 31.5% | growth [8]: 47.6% | growth [9]: 63.1%

O=S(=O)(NCCCNc1nccc(-c2[nH]c(-c3ccccc3)nc2-c2ccc(Cl)c(O)c2)n1)c1ccc(Br)cc1
growth [1]: 47.7% | growth [2]: 18.9% | growth [3]: 2.55% (active) | growth [4]: 43.4% | growth [5]: -6.2% (active) | growth [6]: 37.9% | growth [7]: 2.98% (active) | growth [8]: 46.7% | growth [9]: 16.7%

NC(=O)c1c(NC(=O)c2ccc(F)cc2F)sc2c1CCC(=O)C2
growth [1]: 101% | growth [2]: 15.8% | growth [3]: 63.8% | growth [4]: 39.2% | growth [5]: 85.1% | growth [6]: 34.7% | growth [7]: 99.7% | growth [8]: 16.3% | growth [9]: 81.8%

NS(=O)(=O)c1ccc(Nc2nc(N/N=C/c3ccccn3)nc(Nc3ccccc3)n2)cc1
growth [1]: 4.85% (active) | growth [2]: 12.3% | growth [3]: -68.2% (active) | growth [4]: -29.9% (active) | growth [5]: -74% (active) | growth [6]: -22% (active) | growth [7]: 0.752% (active) | growth [8]: -42.1% (active) | growth [9]: -18.1% (active)

CS(=O)(=O)c1ncc(-c2ccccc2)cn1
growth [1]: 104% | growth [2]: 93.3% | growth [3]: 104% | growth [4]: 99.8% | growth [5]: 106% | growth [6]: 101% | growth [7]: 107% | growth [8]: 94.4% | growth [9]: 89.7%

O=S(=O)(NCCNc1nccc(-n2cnc3ccccc32)n1)c1ccc(Cl)cc1
growth [1]: 104% | growth [2]: 97.6% | growth [3]: 99.5% | growth [4]: 90.6% | growth [5]: 117% | growth [6]: 92.3% | growth [7]: 96.7% | growth [8]: 91.2% | growth [9]: 103%

NS(=O)(=O)c1ccc(Nc2nc(N/N=C/c3ccc(Cl)cc3)nc(Nc3ccccc3)n2)cc1
growth [1]: 72.7% | growth [2]: 59.9% | growth [3]: 88.3% | growth [4]: 86.7% | growth [5]: -11.5% (active) | growth [6]: 73.7% | growth [7]: 58.6% | growth [8]: 53.8% | growth [9]: 89.5%

Cc1ccc(-c2nn(-c3ccccc3)cc2/C=C/C(=O)c2ccc(NC(=O)CCCCCCC(=O)NO)cc2)cc1
growth [1]: 79.1% | growth [2]: 43.2% | growth [3]: 122% | growth [4]: 78.6% | growth [5]: -2.12% (active) | growth [6]: 81.8% | growth [7]: 88% | growth [8]: 82.5% | growth [9]: 82.3%

NS(=O)(=O)c1ccc(-n2cc(CN3CCNCC3)nn2)cc1
growth [1]: 111% | growth [2]: 95.9% | growth [3]: 112% | growth [4]: 105% | growth [5]: 111% | growth [6]: 102% | growth [7]: 106% | growth [8]: 98.7% | growth [9]: 111%

COc1cc(Nc2c(C#N)cnn3cc(-c4cnn(CC(C)(C)O)c4)cc23)ccc1Cl
growth [1]: 47.6% | growth [2]: 12.9% | growth [3]: 67.5% | growth [4]: 65.4% | growth [5]: -20.3% (active) | growth [6]: 56.5% | growth [7]: 63% | growth [8]: 8.69% (active) | growth [9]: 81.7%

CN1CCN(c2ccc(/C=N/n3cnc4oc(-c5ccccc5)cc4c3=N)cc2)CC1
growth [1]: 100% | growth [2]: 6.36% (active) | growth [3]: 113% | growth [4]: 65.3% | growth [5]: -5.53% (active) | growth [6]: 92.5% | growth [7]: 99.6% | growth [8]: 84.9% | growth [9]: 96.7%

COc1ccc([C@@H]2c3[nH]c4ccccc4c3C[C@H]3C(=O)N(C4CCN(CC5CCCCC5)CC4)CC(=O)N23)c(OC)c1
growth [1]: 80.8% | growth [2]: 22% | growth [3]: 95.7% | growth [4]: 75.5% | growth [5]: 28.7% | growth [6]: 67.2% | growth [7]: 98.6% | growth [8]: 78.6% | growth [9]: 84.8%

Fc1ccc(-c2cc3nc(C(Cl)Cl)nc(-c4ccco4)n3n2)cc1
growth [1]: -48.2% (active) | growth [2]: 33.4% | growth [3]: 93.3% | growth [4]: -26.2% (active) | growth [5]: -65.6% (active) | growth [6]: 3.07% (active) | growth [7]: -9.65% (active) | growth [8]: -43.4% (active) | growth [9]: 30.8%

Cc1cc(C)n(C(=O)c2sc(=S)n(-c3ccccc3)c2N=Nc2c(N)n[nH]c2N)n1
growth [1]: 110% | growth [2]: 105% | growth [3]: 73.9% | growth [4]: 89.2% | growth [5]: 116% | growth [6]: 104% | growth [7]: 104% | growth [8]: 99.1% | growth [9]: 106%

O=C1[C@H]2Cc3c([nH]c4ccccc34)[C@@H](c3ccc(Cl)cc3)N2C(=O)CN1C1CCN(Cc2ccccc2)CC1
growth [1]: 55.2% | growth [2]: 9.91% (active) | growth [3]: 72.9% | growth [4]: 55.2% | growth [5]: 41% | growth [6]: 50% | growth [7]: 64.9% | growth [8]: 63.7% | growth [9]: 68%

CC1=CC(=O)C2=C(C)CC(OC(=O)CCc3ccccc3)[C@@H]3[C@H](OC(=O)[C@@H]3C)[C@@H]12 (some centres not stated)
growth [1]: 101% | growth [2]: 84.2% | growth [3]: 113% | growth [4]: 96.8% | growth [5]: 122% | growth [6]: 98.8% | growth [7]: 90.7% | growth [8]: 94.1% | growth [9]: 91.6%

Cc1ccc(-c2cc3nc(C(Cl)Cl)nc(-c4cccs4)n3n2)cc1
growth [1]: 3.22% (active) | growth [2]: 93.2% | growth [3]: 71.7% | growth [4]: 41.6% | growth [5]: 40.5% | growth [6]: 82.2% | growth [7]: 32.8% | growth [8]: 68.5% | growth [9]: 106%

CCN1CCN(Cc2cn(-c3ccc(S(N)(=O)=O)cc3)nn2)CC1
growth [1]: 108% | growth [2]: 104% | growth [3]: 111% | growth [4]: 104% | growth [5]: 116% | growth [6]: 103% | growth [7]: 105% | growth [8]: 99.3% | growth [9]: 107%

O=C(CSc1nnc(-c2ccc3nc(-c4ccccc4)[nH]c3c2)o1)Nc1ccc(C(=O)/C=C/c2ccccc2)cc1
growth [1]: 107% | growth [2]: 112% | growth [3]: 94.5% | growth [4]: 105% | growth [5]: 114% | growth [6]: 109% | growth [7]: 109% | growth [8]: 96.8% | growth [9]: 103%

Cc1ccc(-c2cc3nc(C(Cl)Cl)nc(-c4ccco4)n3n2)cc1
growth [1]: -24.3% (active) | growth [2]: 55.5% | growth [3]: 93.3% | growth [4]: -21.7% (active) | growth [5]: -46.1% (active) | growth [6]: 20.5% | growth [7]: -4.81% (active) | growth [8]: -32.6% (active) | growth [9]: 57%

COc1ccccc1N1CCN(C2=CC(=O)C(C)=C(C)C2=O)CC1
growth [1]: 105% | growth [2]: 96.9% | growth [3]: 104% | growth [4]: 102% | growth [5]: 97.7% | growth [6]: 101% | growth [7]: 103% | growth [8]: 100% | growth [9]: 96.4%
